12-hLO inh – qHTS Assay for Inhibitors of 12-hLO (12-human lipoxygenase) | Polyunsaturated fatty acid lipoxygenase ALOX12 (Homo sapiens), P18054 | purified 12-hLO, xylenol orange hydroperoxide absorbance | Potency, µM (highest dose often 57.1 µM), without a hit: at the highest dose activity change, negative = inhibition, actives largely listed as inhibitors | 0.12% of 150,000 active | AID 1452, 2008; further: potency means the concentration at half of the fitted maximal effect; nearly all actives have a fitted effect of over 55% in size
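150 nM 12hLO, 25 mM Hepes pH 7.0 + 0.01% Triton X-100; cpd preinc 15 min RT; 40 uM arachidonic acid, 30 min RT; Fe-XO 30 min; A573/A405 ratio as read-out.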
IMPase Li cell – qHTS Assay for Identifying the Cell-Membrane Permeable IMPase Inhibitors: Potentiation with Lithium | CHO-M1 cells, IP1 TR-FRET (IP-One), carbachol + lithium | Potency, µM (highest dose often 59.4 µM), for the others: at the highest dose activity, negative = IMPase inhibition, hits mostly inhibitors | 0.35% of 210,000 active;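 further: IP1 builds up when IMPase is blocked and the TR-FRET signal falls; potency means the concentration at half of the fitted maximal effect; plate controls were basal vehicle for no effect and high inhibitor control for full effect; nearly all actives have a fitted effect of over 50% in size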
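CHO cells stably expressing M1 receptor (2000/well, cultured 16–30 h) treated 30 min at 37C with compound plus low lithium. Cytosolic IP1 by TR-FRET (665/620 ratio and 620 channel) after 10 min lysis; AC50 by Hill fit.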
IMPase cell inh – qHTS Assay for Identifying the Cell-Membrane Permeable IMPase Inhibitors; CHO-M1 cells, IP1 accumulation, HTRF TR-FRET ratio; inhibition (IP1 accumulation), % at 46.1 µM; AID 901, 2007; 120,000 tested, under 10 active; active means well fitted curve in the direction sought with a large enough effect in the signal ratio, not every such curve was filed as active; inconclusive means small, poorly fitted or top-dose-only effect, or a change in a side signal; inactive means no such curve, though single readings can be large or run the other way; the % refers to the signal ratio;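 further: cells stimulated with carbachol in lithium chloride buffer; plate controls were DMSO basal wells for no effect and reference inhibitor wells for full effect; higher means more IMPase inhibition seen as more IP1 and lower FRET ratio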
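Seeded CHO-M1 cells were dosed with compound at up to 46 uM, stimulated with carbachol for 30 min, then lysed in IP-One detection reagents. Higher IP1 lowers the TR-FRET signal.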
NPSR antagonist – qHTS Assay for Antagonists of the Neuropeptide S Receptor: cAMP Signal Transduction. Potency, µM (series often up to 38.3 µM), for the others: top-dose activity change, negative = inhibition, most hits filed as inhibitors. Q6W5P4. AID 1461, 2008. 1% of 220,000 active. CHO-NPSR cells, cAMP TR-FRET, antagonist mode; further: potency means the concentration at half of the fitted maximal effect; nearly all actives have a fitted effect of over 50% in size
ALDH1A1 inh – qHTS Assay for Inhibitors of Aldehyde Dehydrogenase 1 (ALDH1A1); Purified ALDH1A1, NADH fluorescence, propionaldehyde substrate; Potency, µM (series often up to 75.3 µM), without a hit: at the top dose activity, negative = inhibition, usual class: inhibitors; 7.3% of 220,000 active; AID 1030, 2008; active means well fitted inhibition curve with a large enough effect, not every such curve was filed as active; inconclusive means small, poorly fitted or top-dose-only effect, or another doubt; inactive means no such curve, though single readings can be large or run the other way;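 further: potency means the concentration at half of the fitted maximal effect; plate controls were no enzyme wells and a reference inhibitor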
Target sequence (P00352 whole entry, looked up): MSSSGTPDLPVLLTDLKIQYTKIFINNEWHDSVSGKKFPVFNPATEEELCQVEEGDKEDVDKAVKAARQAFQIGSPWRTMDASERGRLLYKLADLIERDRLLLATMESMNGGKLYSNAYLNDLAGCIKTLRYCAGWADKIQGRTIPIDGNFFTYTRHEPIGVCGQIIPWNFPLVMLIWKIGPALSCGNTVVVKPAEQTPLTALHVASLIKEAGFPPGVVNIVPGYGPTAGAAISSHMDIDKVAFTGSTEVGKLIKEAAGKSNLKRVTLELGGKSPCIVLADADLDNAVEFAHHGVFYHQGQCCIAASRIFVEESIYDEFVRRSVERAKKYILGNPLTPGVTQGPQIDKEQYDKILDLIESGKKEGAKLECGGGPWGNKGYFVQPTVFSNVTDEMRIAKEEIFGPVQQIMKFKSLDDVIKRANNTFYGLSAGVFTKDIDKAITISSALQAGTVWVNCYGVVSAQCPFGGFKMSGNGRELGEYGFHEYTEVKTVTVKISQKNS
HPGD block – qHTS Assay for Inhibitors of HPGD (15-Hydroxyprostaglandin Dehydrogenase) | AID 894, 2007 | Potency, µM, without a hit: at the top dose activity change, negative = inhibition, actives largely listed as inhibitors | 4.3% of 150,000 active | purified HPGD, NADH fluorescence kinetic, PGE2 substrate; active means well fitted inhibition curve with a large enough effect, not every such curve was filed as active; inconclusive means small, poorly fitted or top-dose-only effect, or another doubt; inactive means no such curve, though single readings can be large or run the other way; further: potency means the concentration at half of the fitted maximal effect
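NADH formation kinetics: reaction with 30 uM PGE2 and 1 mM NAD+ (final), 20 nM enzyme, Tris-HCl pH 8 with Tween 20, after 15 min compound preincubation at room temperature. Fluorescence change, last versus first of five reads.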
Numbers without * were called inactive; u = inconclusive; x = not tested or not shown; [ ] = another dose, or the depositor's remark. Sampled rows, rich in hits. Any-hit rate of the full collection: about 8.9%. Unless noted, the call rests on the fitted dose curve; in most records, active means well fitted curve in the direction sought with a large enough effect; inconclusive means small, poorly fitted or top-dose-only effect, or another doubt; inactive means no such curve, though single readings can be large; an effect the other way counts as inactive or inconclusive. Unless noted, on the % scale 0 is the no-effect control and ±100 the full control effect.

SMILES | 12-hLO inh | IMPase Li cell | IMPase cell inh | NPSR antagonist | ALDH1A1 inh | HPGD block
CCOC(=O)c1cnc(-c2ccccc2)nc1Oc1ccccc1 | -10% | 17%[38.3 µM] | 6 | -26%[46.1 µM] | -9% | -11%
Cc1cccc(Nc2ccccc2C(=O)O)c1C | -11% | -2% | 8[20.6 µM] | -21% | -3% | -11%
CN(C)S(=O)(=O)c1cccc(NC(=O)COC(=O)/C=C/c2ccco2)c1 | -10% | 0% | x | 10% | -7% | -15%
COC(=O)C1=C(C)NC(C)=C(C(=O)OC)C1c1ccc2ccccc2n1 | -5% | 22%[38.3 µM] | 3 | 2%[46.1 µM] | -9% | -8%
Oc1ccc(C2CNCc3sccc32)cc1O (stereo not drawn) | x | 13% | x | -3%[46.1 µM] | u | 7.1µM*
O=C(CCN1CCc2ccccc2CC1)c1ccc2c(c1)OCCO2 | -5% | 5%[38.3 µM] | 0 | -14%[46.1 µM] | 0.11µM* | -21%
COc1ccc(N2CCN(S(=O)(=O)c3ccc(C(=O)NCc4ccco4)cc3)CC2)cc1 | -4% | 7% | 7 | -1%[46.1 µM] | 7.9µM* | -5%
O=C(COC(=O)CCc1c[nH]c2ccccc12)NCc1ccc(Cl)cc1 | -2% | -3% | x | 8% | -3% | u
O=C1CC(N2CCN(c3ccccc3F)CC2)C(=O)N1c1ccc2c(c1)OCCO2 (stereo not drawn) | 1% | 5%[38.3 µM] | u | -7%[46.1 µM] | -10% | -5%
CCCN(CCC)C(=O)c1ccc2c(c1)OCO2 | -3% | 0% | 12 | 5% | 4% | 25µM*
CCOC(=O)C1C(=O)C=C(c2ccc(C)cc2)CC1c1ccccc1 (stereo not drawn) | x | 9% | x | -36% | -10% | x
COC(=O)/C(=C/c1ccco1)NC(=O)c1ccc(Br)o1 | x | 1% | x | -2% | 20µM* | x
COC(=O)c1ccc(Cl)cc1NC(=O)/C=C/c1ccc(C)o1 | -1% | 2% | x | -9% | 20µM* | u
COc1ccccc1N1CCN(CC(=O)Nc2cc(F)ccc2C)CC1 | -9% | 20%[38.3 µM] | 4 | -15%[46.1 µM] | 18µM* | -7%
O=C(c1ccncc1)N1N=C(C2CCCCC2)CC1(O)C(F)(F)F (stereo not drawn) | x | 3% | x | -8% | 1% | x
CCOCCCNC(=O)CNC(=S)N(Cc1ccccc1F)C1CCCCC1 | -8% | 1%[38.3 µM] | -3 | -16%[46.1 µM] | 14µM* | -12%
CCn1c(N2CCN(CC(=O)c3c[nH]c4ccccc34)CC2)nc2c1c(=O)[nH]c(=O)n2C | -1% | -10%[38.3 µM] | -4 | -17%[46.1 µM] | 22µM* | -12%
c1cc(CSSCc2ccncc2)ccn1 | 0%[11.4 µM] | 2% | x | x | 4µM* | -14%
COc1ccc(NC(=O)c2c(OC)cccc2OC)c(OC)c1 | -6% | 44%[38.3 µM] | 4 | -12%[46.1 µM] | -1% | -6%
CN(C)c1ccc(N=Cc2nc(-c3ccccc3)oc2OC(=O)c2cccc(Br)c2)cc1 | 0% | 4% | x | -46% | u | u
COC(=O)c1c(NC(=O)CC2SC(N)=NC2=O)sc2c1CCC(C)C2 (stereo not drawn) | 0% | -6% | x | 5% | 13µM* | -2%
COc1ccc(C(=O)C(CCC(CNC(C)(C)C)C(=O)c2ccc(OC)cc2)CNC(C)(C)C)cc1 (stereo not drawn) | -1% | 6% | x | 23% | 8.9µM* | -4%
O=c1cc(-c2ccccc2Cl)oc2ccc([N+](=O)[O-])c(O)c12 | -12%[0.00818 µM] | 4% | x | -23% | 14% | 11µM*
O=C(Nc1ccc2oc(=O)ccc2c1)c1ccc(-c2ccc(Cl)cc2)o1 | 3% | x | -9 | -8%[46.1 µM] | 8.9µM* | x
COc1ccc(C2C(C(=O)N3CCC(C(N)=O)CC3)CC(=O)N2c2ccc(OC)cc2)cc1 (stereo not drawn) | x | -5% | x | 44% | u | x
SMILES | 12-hLO inh | IMPase Li cell | IMPase cell inh | NPSR antagonist | ALDH1A1 inh | HPGD block
Cc1ccc(SCCC(=O)OCC(=O)Nc2ccc(S(N)(=O)=O)cc2)cc1 | x | x | x | -26% | x | x
O=C(Oc1ccc(N(Cc2cccs2)C2=NS(=O)(=O)c3ccccc32)cc1)c1ccc(Cl)cc1 | 0% | 13% | 13 | u | 22µM* | -21%
Cc1oc2nc(SCC(=O)N3CCCCC3)nc(N)c2c1C | -2% | 2% | x | 32% | u | 1.4µM*
O=C(Nc1ccccc1C(=O)N1CCCC1)c1cccc(S(=O)(=O)N2CCCCCC2)c1 | -11% | 18%[38.3 µM] | -2 | -8%[46.1 µM] | -1% | 1%
CCOC(=O)C1=C(C)NC(C)=C(C(=O)OCC)C1c1ccc(C)o1 | x | x | x | 10% | 7% | x
N#Cc1ccc(C(=O)CSc2nnc(-c3ccc(C(F)(F)F)cn3)s2)cc1 | x | x | x | 16% | 35µM* | x
CC(C)[C@H]1c2ccc(F)cc2CC[C@@]1(CCN(C)CCCc1nc2ccccc2[nH]1)OC(=O)C1CC1 | -2%[0.00818 µM] | 18% | x | x | u | -11%
Cc1cc(C)nc(SCNC(=O)c2ccc(F)cc2)n1 | -13% | -5%[38.3 µM] | 8 | -6%[46.1 µM] | 4% | 14µM*
CN1Cc2c(N3CCOCC3)nc(SCCC#N)c(C#N)c2CC1(C)C | x | x | x | 2% | x | x
CSc1nsc(/C=C/Nc2cccc(Cl)c2)c1C#N | u | -13%[38.3 µM] | 6 | u | 11µM* | -5%
Cc1nc(-c2ccc(Cl)cc2)sc1C1(C)CC(c2ccc(C#N)cc2)=NO1 (stereo not drawn) | x | x | x | -14% | x | x
